Holding throughout (assay): protein-binding microarray (PBM); PBM: ~300 nM protein, 6 mM HEPES pH 7.8, 80 mM KCl, 0.5 mM EDTA, 0.5 mM EGTA, 6% glycerol, 35 ng/ul poly-dIdC, 1% milk, 1 h, room temperature; Ap Aiptasia and Nv Nematostella (sea anemones) / Co Capsaspora / Aq Amphimedon (sponge) / Dm Drosophila / Hu human; RHD is the Rel homology domain; high values mean tight binding
Details in all cases: dsDNA, one strand shown

For one assay, the target named is T1, GST-Ap-NF-kB RHD (Exaiptasia pallida (Aiptasia), UniProt A0A913YAJ5 2-422).
T1 sequence: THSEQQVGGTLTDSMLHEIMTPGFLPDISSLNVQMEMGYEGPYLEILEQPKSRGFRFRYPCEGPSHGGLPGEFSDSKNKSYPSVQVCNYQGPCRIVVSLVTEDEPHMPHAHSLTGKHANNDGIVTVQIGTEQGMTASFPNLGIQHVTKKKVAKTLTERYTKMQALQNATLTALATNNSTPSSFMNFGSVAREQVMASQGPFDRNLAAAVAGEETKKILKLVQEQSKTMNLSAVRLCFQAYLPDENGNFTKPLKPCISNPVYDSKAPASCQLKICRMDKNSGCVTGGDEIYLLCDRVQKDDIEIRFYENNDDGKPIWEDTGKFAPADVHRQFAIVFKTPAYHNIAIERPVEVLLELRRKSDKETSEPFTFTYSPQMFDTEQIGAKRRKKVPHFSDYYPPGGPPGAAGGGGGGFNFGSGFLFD

In assay [1] the target is T2, GST-Nv-NF-kB (Cys allele) (Nematostella vectensis, UniProt E5G601 2-411).
T2 sequence: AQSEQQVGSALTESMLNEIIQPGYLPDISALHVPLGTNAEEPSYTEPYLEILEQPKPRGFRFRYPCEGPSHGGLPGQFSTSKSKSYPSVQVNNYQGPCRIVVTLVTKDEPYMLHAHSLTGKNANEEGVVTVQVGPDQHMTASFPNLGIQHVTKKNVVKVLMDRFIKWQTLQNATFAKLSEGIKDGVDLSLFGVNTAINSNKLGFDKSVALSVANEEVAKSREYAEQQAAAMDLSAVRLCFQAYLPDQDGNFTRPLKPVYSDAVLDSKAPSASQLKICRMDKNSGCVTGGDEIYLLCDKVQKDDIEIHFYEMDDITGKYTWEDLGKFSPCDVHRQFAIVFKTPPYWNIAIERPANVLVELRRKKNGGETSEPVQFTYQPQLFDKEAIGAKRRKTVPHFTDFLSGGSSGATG

In assay [2] the target is T3, GST-Nv-NF-kB (Ser allele) (Nematostella vectensis, UniProt A7UNT2 2-411).
T3 sequence: T2 sequence with Q21R, C66S, S207N, E215Q, V217A, E225K, A268E, D399E

For a further assay, the target named is T4, GST-Co-NF-kB (Capsaspora owczarzaki, UniProt F1ARL5 200-546).
T4 sequence: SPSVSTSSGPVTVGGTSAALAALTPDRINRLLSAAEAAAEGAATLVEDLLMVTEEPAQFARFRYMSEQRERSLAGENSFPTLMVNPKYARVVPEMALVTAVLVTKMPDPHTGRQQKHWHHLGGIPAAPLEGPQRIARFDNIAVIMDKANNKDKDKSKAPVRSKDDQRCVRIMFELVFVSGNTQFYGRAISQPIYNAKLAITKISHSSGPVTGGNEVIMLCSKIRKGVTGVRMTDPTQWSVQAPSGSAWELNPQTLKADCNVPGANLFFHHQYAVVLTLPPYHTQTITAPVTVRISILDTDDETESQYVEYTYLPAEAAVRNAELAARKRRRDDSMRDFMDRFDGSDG

In a further assay the target is T5, GST-Dm-Relish (Drosophila melanogaster, UniProt Q94527 99-473).
T5 sequence: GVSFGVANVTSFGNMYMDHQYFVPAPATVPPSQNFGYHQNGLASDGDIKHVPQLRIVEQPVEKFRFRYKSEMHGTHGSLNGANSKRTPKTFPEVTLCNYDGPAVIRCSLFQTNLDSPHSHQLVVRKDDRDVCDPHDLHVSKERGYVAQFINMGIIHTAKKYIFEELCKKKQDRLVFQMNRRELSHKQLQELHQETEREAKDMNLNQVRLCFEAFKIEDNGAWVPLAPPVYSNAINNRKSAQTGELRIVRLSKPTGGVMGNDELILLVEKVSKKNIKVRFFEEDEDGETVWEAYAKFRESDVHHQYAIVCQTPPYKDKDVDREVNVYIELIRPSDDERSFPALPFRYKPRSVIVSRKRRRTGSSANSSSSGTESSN

The next assay has as its target T6, GST-Aq-NF-kB (Amphimedon queenslandica, UniProt A9Y5G7 2-389).
T6 sequence: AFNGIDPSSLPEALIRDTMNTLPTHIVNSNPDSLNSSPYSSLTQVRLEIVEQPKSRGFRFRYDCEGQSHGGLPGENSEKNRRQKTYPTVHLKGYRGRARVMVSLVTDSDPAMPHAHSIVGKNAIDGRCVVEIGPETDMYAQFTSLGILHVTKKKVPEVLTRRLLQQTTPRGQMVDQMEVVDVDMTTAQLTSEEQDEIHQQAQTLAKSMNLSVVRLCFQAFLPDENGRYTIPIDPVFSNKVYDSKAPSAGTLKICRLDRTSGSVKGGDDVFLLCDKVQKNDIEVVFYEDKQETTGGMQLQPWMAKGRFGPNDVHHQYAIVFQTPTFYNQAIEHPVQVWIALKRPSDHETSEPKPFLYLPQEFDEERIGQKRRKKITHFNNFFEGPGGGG

A further assay deals with GST-Hu-p50 (Homo sapiens, UniProt P19838 7-356).
Sequence of GST-Hu-p50 (P19838 7-356): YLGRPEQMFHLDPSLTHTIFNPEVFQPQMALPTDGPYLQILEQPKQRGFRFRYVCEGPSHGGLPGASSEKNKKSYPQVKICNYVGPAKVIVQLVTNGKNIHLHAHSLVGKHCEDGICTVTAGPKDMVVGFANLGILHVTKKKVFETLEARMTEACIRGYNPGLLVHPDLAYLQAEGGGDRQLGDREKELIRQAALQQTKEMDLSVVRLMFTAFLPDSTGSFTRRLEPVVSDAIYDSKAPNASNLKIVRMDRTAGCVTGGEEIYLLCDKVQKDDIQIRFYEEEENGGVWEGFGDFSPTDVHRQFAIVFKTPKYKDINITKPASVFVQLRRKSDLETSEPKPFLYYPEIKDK

Substitutions are numbered along the chain they refer to.

Here are results for twelve sequences from paper PMC5700166.

Turning to “CCGATTAACATCACGTTTCCCCCTGATGTTAATCGGGTCTTGATTCGCTTGACGCTGCTG”, the binding signal with GST-Ap-NF-kB RHD came out at 6.91 z-score; in assay [1] it was 6.46 z-score; in assay [2], 9.03 z-score; with GST-Co-NF-kB it was 9.58 z-score; with GST-Dm-Relish, 2.71 z-score; with GST-Aq-NF-kB, 5.17 z-score. The same sequence showed a binding signal with GST-Hu-p50 of 6.64 z-score.
“CCGATTAACATCAGAGTATTCCCTGATGTTAATCGGGTCTTGATTCGCTTGACGCTGCTG”: the binding signal with GST-Ap-NF-kB RHD amounted to 3.08 z-score; in assay [1] it was 2.98 z-score; in assay [2] it was 3.2 z-score; with GST-Co-NF-kB it was 2.71 z-score; in the assay with GST-Dm-Relish it was 2.22 z-score; with GST-Aq-NF-kB, 3.06 z-score. In the assay with GST-Hu-p50, the binding signal worked out at 1.6 z-score.
For “CCGATTAACATCAGGGTATACCCTGATGTTAATCGGGTCTTGATTCGCTTGACGCTGCTG”, the binding signal with GST-Ap-NF-kB RHD was determined as 4.43 z-score; in assay [1], 3.42 z-score; in assay [2], 2.44 z-score; with GST-Co-NF-kB it was 2.48 z-score; in the assay with GST-Dm-Relish, 4.16 z-score; in the assay with GST-Aq-NF-kB, 6.04 z-score. Moreover, the binding signal in the assay with GST-Hu-p50 was determined as 2.22 z-score.
As for “CCGATTAACATCAGAGTTTCCCCTGATGTTAATCGGGTCTTGATTCGCTTGACGCTGCTG”, the binding signal in the assay with GST-Ap-NF-kB RHD was determined as 7.08 z-score; in assay [1], 8.35 z-score; in assay [2], 9.96 z-score; with GST-Co-NF-kB it was 7.72 z-score; in the assay with GST-Dm-Relish, 4.61 z-score; with GST-Aq-NF-kB, 6.33 z-score. The sequence also returned a binding signal with GST-Hu-p50 of 6.14 z-score.
In the case of “CCGATTAACATCAATGCCCCCCCTGATGTTAATCGGGTCTTGATTCGCTTGACGCTGCTG”, the binding signal with GST-Ap-NF-kB RHD stood at 5.2 z-score; in assay [1] it was 2.82 z-score; in assay [2] it was 3.53 z-score; with GST-Co-NF-kB, 5.03 z-score; with GST-Dm-Relish it was 4.02 z-score; with GST-Aq-NF-kB, 4.04 z-score. The same sequence had a binding signal in the assay with GST-Hu-p50 of 4.02 z-score.
Regarding “CCGATTAACATCACCCTGGGAAATGATGTTAATCGGGTCTTGATTCGCTTGACGCTGCTG”, the binding signal with GST-Ap-NF-kB RHD worked out at 1.68 z-score; in assay [1], 1.49 z-score; in assay [2] it was 1.51 z-score; with GST-Co-NF-kB it was 3.42 z-score; with GST-Dm-Relish, 1.08 z-score; with GST-Aq-NF-kB, 1.74 z-score. In the assay with GST-Hu-p50, this sequence gave a binding signal of 2.25 z-score.
As for “CCGATTAACATCAAAAGTCCCCCTGATGTTAATCGGGTCTTGATTCGCTTGACGCTGCTG”, the binding signal with GST-Ap-NF-kB RHD turned out to be 8.58 z-score; in assay [1], 8.14 z-score; in assay [2], 8.36 z-score; with GST-Co-NF-kB it was 7.93 z-score; with GST-Dm-Relish it was 9.15 z-score; in the assay with GST-Aq-NF-kB, 7.54 z-score. The same sequence displayed a binding signal with GST-Hu-p50 of 6.72 z-score.
“CCGATTAACATCACCCTTTTCCCTGATGTTAATCGGGTCTTGATTCGCTTGACGCTGCTG”: the binding signal in the assay with GST-Ap-NF-kB RHD was determined as 2.88 z-score; in assay [1], 3.25 z-score; in assay [2], 5.61 z-score; with GST-Co-NF-kB, 4.6 z-score; with GST-Dm-Relish, 1.52 z-score; in the assay with GST-Aq-NF-kB it was 2.91 z-score. This sequence also had a binding signal with GST-Hu-p50 of 2.59 z-score.
With “CCGATTAACATCAGGGGATTCGATGATGTTAATCGGGTCTTGATTCGCTTGACGCTGCTG”, the binding signal is 5.58 z-score with GST-Ap-NF-kB RHD; 5.21 z-score in assay [1]; 7.7 z-score in assay [2]; 2.24 z-score with GST-Co-NF-kB; 3.8 z-score in the assay with GST-Dm-Relish; 3.6 z-score with GST-Aq-NF-kB. Further, the binding signal with GST-Hu-p50 came to 5.33 z-score.
On to “CCGATTAACATCAGGGGGAGAAATGATGTTAATCGGGTCTTGATTCGCTTGACGCTGCTG”, for which the binding signal in the assay with GST-Ap-NF-kB RHD is 7.1 z-score; in assay [1], 6.13 z-score; in assay [2], 7.48 z-score; in the assay with GST-Co-NF-kB it was 10.7 z-score; in the assay with GST-Dm-Relish it was 3.41 z-score; with GST-Aq-NF-kB, 4.8 z-score. In the assay with GST-Hu-p50, the binding signal turned out to be 6.45 z-score.
In the case of “CCGATTAACATCAACTTCCCCCCTGATGTTAATCGGGTCTTGATTCGCTTGACGCTGCTG”, the binding signal with GST-Ap-NF-kB RHD turned out to be 7.03 z-score; in assay [1] it was 6.37 z-score; in assay [2] it was 6.34 z-score; with GST-Co-NF-kB, 9.16 z-score; in the assay with GST-Dm-Relish it was 7.29 z-score; in the assay with GST-Aq-NF-kB, 6.32 z-score. This sequence also displayed a binding signal in the assay with GST-Hu-p50 of 5.76 z-score.
“CCGATTAACATCAGGGAAAACAATGATGTTAATCGGGTCTTGATTCGCTTGACGCTGCTG”: the binding signal with GST-Ap-NF-kB RHD amounted to 3.05 z-score; in assay [1] it was 4.96 z-score; in assay [2], 6.37 z-score; in the assay with GST-Co-NF-kB, 5.48 z-score; with GST-Dm-Relish it was 1.47 z-score; with GST-Aq-NF-kB, 3.34 z-score. This sequence yielded a binding signal with GST-Hu-p50 of 3.66 z-score.
